The supplement of paper PMC6555819

Key:
Assay in all cases: PBM binding z-score (relative to random genomic background probes); higher = stronger binding; sequences stand for … in GC…GCGATTGACAGCGTAGAATGAAGG
[1] = system: FXR:RXRa (NR concentration 270 nM, RXRa partner concentration 90 nM)
Method in brief: (§1)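 Each nuclear receptor dimer, without ligand, was incubated for 1 h on custom Agilent 4×180K protein-binding microarrays. Binding was detected with antibodies against each partner (one per run), and scanned fluorescence was regression-normalized. The binding z-scores are referenced to random human genomic background probes.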

[2] = system: LXRa:RXRa (NR concentration 270 nM, RXRa partner concentration 90 nM)
Method in brief: as §1

[3] = system: LXRa homodimer (NR concentration 270 nM)
Method in brief: as §1

[4] = system: LXRb:RXRa (NR concentration 270 nM, RXRa partner concentration 90 nM)
Method in brief: as §1

[5] = system: LXRb homodimer (NR concentration 270 nM)
Method in brief: as §1

[6] = system: PPARa:RXRa (NR concentration 270 nM, RXRa partner concentration 90 nM)
Method in brief: as §1

[7] = system: PPARg:RXRa (NR concentration 180 nM, RXRa partner concentration 90 nM)
Method in brief: as §1

[8] = system: PPARg:RXRa 270nM:90nM, anti-RXR (NR concentration 270 nM, RXRa partner concentration 90 nM)
Method in brief: as §1

[9] = system: PPARg:RXRa 30nM:10nM, anti-RXR (NR concentration 30 nM, RXRa partner concentration 10 nM)
Method in brief: as §1

[10] = system: PPARg:RXRa 90nM:30nM, anti-RXR (NR concentration 90 nM, RXRa partner concentration 30 nM)
Method in brief: as §1

| Sequence | PBM binding z-score [1] | PBM binding z-score [2] | PBM binding z-score [3] | PBM binding z-score [4] | PBM binding z-score [5] | PBM binding z-score [6] | PBM binding z-score [7] | PBM binding z-score [8] | PBM binding z-score [9] | PBM binding z-score [10] |
| --- | --- | --- | --- | --- | --- | --- | --- | --- | --- | --- |
| TCATATAGGTAAATGCTAGGTCAAAGTCCGATCT | 1.83 | 3.8 | 5.26 | 2.45 | 0.769 | 2.57 | 1.76 | 2.81 | 3.96 | 3.47 |
| AATACAGGGTCACTAGGCCAGCGTAGGTACGAAT | 6.02 | 4.76 | 0.904 | 3.93 | 0.853 | 5.62 | 7.64 | 6.28 | 3.54 | 5.52 |
| ATCTCTACGTAAAGATAGTTCAGTGAATGCAAAT | -0.547 | -0.0846 | 0.644 | 0.0178 | 0.419 | -0.229 | 0.493 | 0.104 | 0.0785 | 0.04 |
| CAAACTAGGGCACGAAAGGTCAAAGTCGAATGAC | 5.64 | 6.93 | 6.08 | 5.54 | 1.5 | 6.49 | 8.39 | 7.22 | 5.17 | 7.03 |
| ACTTACGGGTGAACGAGGTTATAGCACGCGTATA | 0.972 | 1.28 | 0.16 | 1.21 | -0.375 | 2.36 | 1.73 | 1.35 | 0.333 | 0.745 |
| GCGACTGGGGCATCAGCAGGTTACCATAACTTAA | 0.0865 | 0.156 | 0.0275 | 0.704 | -0.886 | 1.33 | 1.21 | 1.03 | 0.757 | 0.397 |
| TAGCCTAGGTCATTTAGGGGCCAGTATAGAAAGC | 4.42 | 4.04 | 0.996 | 3.09 | 1.69 | 3.41 | 1.46 | 2.15 | 0.169 | 1.49 |
| ATATGTACGTTAAGGGTCATTCAGGTTGGTTCGC | 4.5 | 4.13 | 2.57 | 4.2 | 1.31 | 4.74 | 4.87 | 6.38 | 4.9 | 6.21 |
| ACTAGTTGGTCAGCTGAAGTCACACACAATTCGG | -0.0902 | -0.0916 | 0.115 | 0.118 | 0.19 | -0.0344 | 0.754 | 0.0912 | -0.0266 | 0.0351 |
| TCAGACAGGTGAATGTAACTCAGGTACGCAGTCG | 0.149 | 0.452 | 0.0267 | 0.271 | -0.401 | 0.789 | 0.834 | 1.72 | 2.99 | 2.36 |
| ATCTCTAGGTAACAATTTCAGTGAAAGAGAGGAC | 0.775 | 0.589 | 0.266 | 0.374 | 1.34 | 0.437 | 0.734 | 0.62 | 0.676 | 0.649 |
| CCTTACGGGTCGCGAGGTTATAGCACGACGAGCG | 2.87 | 1.99 | -0.147 | 1.82 | -0.455 | 3.61 | 1.91 | 2.15 | 0.056 | 0.872 |
| TCGAGTAGGTAAGTCGGGGCATTCAGCCAACATA | -0.0236 | -0.0704 | -0.439 | -0.175 | -0.922 | 0.0443 | -0.3 | 0.0863 | 0.929 | 0.572 |
| CATACAGTGTCAGCTAGGCCAGAGTAGGGACGGC | -0.279 | -0.284 | -0.667 | -0.652 | 0.0378 | -0.3 | 0.467 | -0.284 | -0.315 | -0.243 |
| TCATATAGGTAATACAGGTGAAAGTAGGCATCTA | 0.885 | 1.45 | 0.55 | 1.22 | 0.295 | 2.15 | 2.26 | 2.62 | 3.8 | 3.24 |
| CAAACTTGGTCAAGAGGTCAAAGTCCGCTTCCCG | 5.72 | 5.27 | 5.52 | 5.04 | 1.18 | 5.37 | 4.2 | 5.18 | 2.94 | 4.56 |
| CCGACTGGGGCAAAGGTTACCTTACTCAGTACGA | 1.37 | 1.71 | -0.345 | 1.98 | -1.42 | 5.37 | 10.6 | 9.12 | 7.96 | 9.81 |
| CCTCGGAGGACTGAAGGTCAGAGCTGTCCGCTTT | 0.88 | 1.89 | 0.285 | 0.745 | -0.722 | 1.46 | -0.679 | 0.572 | -0.9 | -0.111 |
| CCTTACGGGTCACGAGGTTATTGCACGACGAGCG | 6.84 | 4.54 | 0.946 | 4.15 | 0.296 | 6.08 | 7.34 | 6.45 | 3.32 | 5.41 |
| GGAGCGAGGGCATTCGAGTTGATAGCATGGCGAT | 0.608 | 1.24 | -0.883 | -0.106 | -1.07 | 0.542 | 0.179 | -0.159 | -0.424 | -0.195 |
| TCTCGGAGGACACGACAGGTCAGAGCTCGACATC | 1.13 | 1.51 | 0.823 | 0.827 | -0.505 | 1.4 | 0.559 | 1.1 | 2.11 | 1.5 |
| ACTATTAGTTGAGAGGAGGGCAACCGATAGGTTG | 0.181 | -0.0431 | 0.0481 | -0.187 | 0.248 | 0.335 | 0.512 | 0.15 | 0.176 | 0.106 |
| AGAATGAGTTTATACGTAGATCAGGGAAGAAAGT | -0.0777 | -0.0651 | -0.37 | -0.296 | -0.286 | -0.283 | 0.634 | -0.311 | 0.114 | -0.213 |
